# Measurements reported in the supplement of paper PMC8728848.
# Many of the other results were omitted from the sample, so the strongest signals are more common in it than they were.
# B1: BDCA-2 (Homo sapiens), Q8WTT0 (protein)
# chain: MVPEEEPQDREKGLWWFQLKVWSMAVVSILLLSVCFTVSSVVPHNFMYSKTVKRLSKLREYQQYHPSLTCVMEGKDIEDWSCCPTPWTSFQSSCYFISTGMQSWTKSQKNCSVMGADLVVINTREEQDFIIQNLKRNSSYFLGLSDPGGRRHWQWVDQTPYNENVTFWHSGEPNNLDERCAIINFRSSEEWGWNDIHCHVPQKSICKMKKIYI
# What was measured:
# Assay in all cases: glycan array binding signal (z-score within array); higher = stronger binding
# Details in all cases: glycan notation: IUPAC condensed, linker removed
# [1] = biological target: Fuc(a1-2)Gal(b1-4)GlcNAc(b1-2)Man(a1-3)[Fuc(a1-2)Gal(b1-4)GlcNAc(b1-2)Man(a1-6)]Man(b1-4)GlcNAc(b1-4)GlcNAc
# In short: (§1)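 Glycan array data were curated from 3228 arrays in the Consortium for Functional Glycomics database and kept only where the protein sequence was available. Glycan names were converted to IUPAC-condensed notation, and columns mapping to the same glycan were averaged. The binding signal is a within-array Z-score, averaged across arrays of the same protein sequence at different concentrations or buffers and across linkers. Negative Z-scores can be read as non-binding.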
# [2] = biological target: Fuc(a1-2)Gal(b1-4)GlcNAc(b1-2)[Fuc(a1-2)Gal(b1-4)GlcNAc(b1-4)]Man(a1-3)[Fuc(a1-2)Gal(b1-4)GlcNAc(b1-2)Man(a1-6)]Man(b1-4)GlcNAc(b1-4)GlcNAc
# In short: as §1
# [3] = biological target: Fuc(a1-2)Gal(b1-4)GlcNAc(b1-3)Gal(b1-4)GlcNAc
# In short: as §1
# Fuc(a1-2)[Gal(a1-3)]Gal = biological target: Fuc(a1-2)[Gal(a1-3)]Gal
# In short: as §1
# [4] = biological target: Fuc(a1-2)[Gal(a1-3)]Gal(b1-3)GalNAc(b1-3)Gal(a1-4)Gal(b1-4)Glc
# In short: as §1
# [5] = biological target: Fuc(a1-3)[Gal(b1-4)]GlcNAc
# In short: as §1
# Gal(a1-3)Gal = biological target: Gal(a1-3)Gal
# In short: as §1
# [6] = biological target: Gal(a1-4)Gal(b1-4)GlcNAc(b1-2)Man(a1-3)[Gal(a1-4)Gal(b1-4)GlcNAc(b1-2)Man(a1-6)]Man(b1-4)GlcNAc(b1-4)GlcNAc
# In short: as §1
# [7] = biological target: Gal(b1-3)GlcNAc(b1-2)Man(a1-3)[Gal(b1-3)GlcNAc(b1-2)Man(a1-6)]Man(b1-4)GlcNAc(b1-4)GlcNAc
# In short: as §1
# [8] = biological target: Gal(b1-3)GlcNAc(b1-3)Gal(b1-3)GlcNAc
# In short: as §1
# [9] = biological target: Gal(b1-3)GlcNAc(b1-3)Gal(b1-4)GlcNAc(b1-2)Man(a1-3)[Gal(b1-3)GlcNAc(b1-3)Gal(b1-4)GlcNAc(b1-2)Man(a1-6)]Man(b1-4)GlcNAc(b1-4)GlcNAc
# In short: as §1
# [10] = biological target: Gal(b1-3)[Fuc(a1-4)]GlcNAc
# In short: as §1
# [11] = biological target: Gal(b1-4)GlcNAc(b1-2)Man(a1-3)Man(b1-4)GlcNAc(b1-4)GlcNAc
# In short: as §1
# [12] = biological target: Gal(b1-4)GlcNAc(b1-2)Man(a1-3)[Gal(b1-4)GlcNAc(b1-2)Man(a1-6)]Man(b1-4)GlcNAc(b1-4)GlcNAc
# In short: as §1
# [13] = biological target: Gal(b1-4)GlcNAc(b1-2)Man(a1-3)[Gal(b1-4)GlcNAc(b1-2)Man(a1-6)]Man(b1-4)GlcNAc(b1-4)[Fuc(a1-6)]GlcNAc
# In short: as §1
# [14] = biological target: Gal(b1-4)GlcNAc(b1-2)Man(a1-3)[Gal(b1-4)GlcNAc(b1-2)Man(a1-6)][GlcNAc(b1-4)]Man(b1-4)GlcNAc(b1-4)[Fuc(a1-6)]GlcNAc
# In short: as §1
# [15] = biological target: Gal(b1-4)GlcNAc(b1-2)Man(a1-3)[GlcNAc(b1-2)Man(a1-6)]Man(b1-4)GlcNAc(b1-4)GlcNAc
# In short: as §1
# [16] = biological target: Gal(b1-4)GlcNAc(b1-2)Man(a1-3)[Man(a1-6)]Man(b1-4)GlcNAc(b1-4)GlcNAc
# In short: as §1
# [17] = biological target: Gal(b1-4)GlcNAc(b1-2)[Gal(b1-4)GlcNAc(b1-4)]Man(a1-3)[GlcNAc(b1-4)][Gal(b1-4)GlcNAc(b1-2)[Gal(b1-4)GlcNAc(b1-6)]Man(a1-6)]Man(b1-4)GlcNAc(b1-4)GlcNAc
# In short: as §1
# [18] = biological target: Gal(b1-4)GlcNAc(b1-2)[Gal(b1-4)GlcNAc(b1-6)]Man(a1-6)[Gal(b1-4)GlcNAc(b1-2)Man(a1-3)]Man(b1-4)GlcNAc(b1-4)GlcNAc
# In short: as §1
# [19] = biological target: Gal(b1-4)GlcNAc(b1-2)[Gal(b1-4)GlcNAc(b1-6)]Man(a1-6)[Gal(b1-4)GlcNAc(b1-2)Man(a1-3)]Man(b1-4)GlcNAc(b1-4)[Fuc(a1-6)]GlcNAc
# In short: as §1
# [20] = biological target: Gal(b1-4)GlcNAc(b1-3)Gal(b1-4)GlcNAc(b1-3)Gal(b1-4)GlcNAc
# In short: as §1
# Gal6S(b1-4)GlcNAc6S = biological target: Gal6S(b1-4)GlcNAc6S
# In short: as §1
# GalNAc(a1-3)GalNAc = biological target: GalNAc(a1-3)GalNAc
# In short: as §1
# [21] = biological target: GalNAc(a1-3)GalNAc(b1-3)Gal(a1-4)Gal(b1-4)GlcNAc
# In short: as §1
# GalNAc(b1-6)GalNAc = biological target: GalNAc(b1-6)GalNAc
# In short: as §1
# GlcA(b1-3)GlcNAc = biological target: GlcA(b1-3)GlcNAc
# In short: as §1
# [22] = biological target: GlcA3S(b1-3)Gal(b1-4)GlcNAc(b1-2)Man
# In short: as §1
# GlcNAc(b1-3)Gal(b1-4)Glc = biological target: GlcNAc(b1-3)Gal(b1-4)Glc
# In short: as §1
# [23] = biological target: GlcNAc(b1-3)Gal(b1-4)GlcNAc(b1-3)GalNAc
# In short: as §1
# [24] = biological target: GlcNAc(b1-4)GlcNAc(b1-4)GlcNAc
# In short: as §1
# [25] = biological target: Man(a1-3)[Man(a1-6)]Man(a1-6)[Man(a1-2)Man(a1-3)]Man(b1-4)GlcNAc(b1-4)GlcNAc
# In short: as §1
# [26] = biological target: Man(a1-3)[Man(a1-6)]Man(a1-6)[Man(a1-3)]Man
# In short: as §1
# [27] = biological target: Man(a1-3)[Man(a1-6)]Man(a1-6)[Man(a1-3)]Man(b1-4)GlcNAc(b1-4)GlcNAc
# In short: as §1
# [28] = biological target: Man(a1-3)[Man(a1-6)]Man(b1-4)GlcNAc(b1-4)[Fuc(a1-6)]GlcNAc
# In short: as §1
# [29] = biological target: Neu5Ac(a2-3)Gal(b1-3)GlcNAc(b1-2)Man(a1-3)[Neu5Ac(a2-3)Gal(b1-3)GlcNAc(b1-2)Man(a1-6)]Man(b1-4)GlcNAc(b1-4)GlcNAc
# In short: as §1
# [30] = biological target: Neu5Ac(a2-3)Gal(b1-3)GlcNAc(b1-3)Gal(b1-3)GlcNAc
# In short: as §1
# [31] = biological target: Neu5Ac(a2-3)Gal(b1-3)GlcNAc(b1-6)GalNAc
# In short: as §1
# Neu5Ac(a2-6)Gal = biological target: Neu5Ac(a2-6)Gal
# In short: as §1
# Neu5Ac(a2-6)Gal(b1-4)Glc = biological target: Neu5Ac(a2-6)Gal(b1-4)Glc
# In short: as §1
# [32] = biological target: Neu5Ac(a2-6)Gal(b1-4)GlcNAc
# In short: as §1
# [33] = biological target: Neu5Ac(a2-6)Gal(b1-4)GlcNAc(b1-2)Man(a1-6)[Gal(b1-4)GlcNAc(b1-2)Man(a1-3)]Man(b1-4)GlcNAc(b1-4)GlcNAc
# In short: as §1
# [34] = biological target: Neu5Ac(a2-6)Gal(b1-4)GlcNAc(b1-3)Gal(b1-4)GlcNAc(b1-3)Gal(b1-4)GlcNAc
# In short: as §1
# [35] = biological target: Neu5Ac(a2-6)Gal(b1-4)GlcNAc(b1-6)[Gal(b1-3)]GalNAc
# In short: as §1
# Neu5Ac(a2-8)Neu5Ac = biological target: Neu5Ac(a2-8)Neu5Ac
# In short: as §1
# [36] = biological target: Neu5Ac(a2-8)Neu5Ac(a2-3)Gal(b1-4)GlcNAc
# In short: as §1
# [37] = biological target: Neu5Ac(a2-8)Neu5Ac(a2-8)Neu5Ac(a2-8)Neu5Ac(a2-3)[GalNAc(b1-4)]Gal(b1-4)Glc
# In short: as §1
# [38] = biological target: Neu5Gc(a2-3)Gal(b1-4)GlcNAc(b1-3)Gal(b1-4)GlcNAc(b1-2)Man(a1-3)[Neu5Gc(a2-3)Gal(b1-4)GlcNAc(b1-3)Gal(b1-4)GlcNAc(b1-2)Man(a1-6)]Man(b1-4)GlcNAc(b1-4)GlcNAc
# In short: as §1
# [39] = biological target: Neu5Gc(a2-8)Neu5Gc(a2-3)Gal(b1-4)GlcNAc
# In short: as §1
binder,measurement,setting,value
B1,glycan array binding signal (z-score),[1],-0.085
same,glycan array binding signal (z-score),[2],-0.163
same,glycan array binding signal (z-score),[3],-0.038
same,glycan array binding signal (z-score),Fuc(a1-2)[Gal(a1-3)]Gal,-0.099
same,glycan array binding signal (z-score),[4],-0.11
same,glycan array binding signal (z-score),[5],-0.224
same,glycan array binding signal (z-score),Gal(a1-3)Gal,-0.284
same,glycan array binding signal (z-score),[6],8.11
same,glycan array binding signal (z-score),[7],7.94
same,glycan array binding signal (z-score),[8],-0.16
same,glycan array binding signal (z-score),[9],-0.163
same,glycan array binding signal (z-score),[10],-0.188
same,glycan array binding signal (z-score),[11],5.76
same,glycan array binding signal (z-score),[12],8.18
same,glycan array binding signal (z-score),[13],3.64
same,glycan array binding signal (z-score),[14],3.96
same,glycan array binding signal (z-score),[15],6.87
same,glycan array binding signal (z-score),[16],3.54
same,glycan array binding signal (z-score),[17],-0.146
same,glycan array binding signal (z-score),[18],6.95
same,glycan array binding signal (z-score),[19],8.21
same,glycan array binding signal (z-score),[20],-0.237
same,glycan array binding signal (z-score),Gal6S(b1-4)GlcNAc6S,-0.168
same,glycan array binding signal (z-score),GalNAc(a1-3)GalNAc,-0.119
same,glycan array binding signal (z-score),[21],-0.114
same,glycan array binding signal (z-score),GalNAc(b1-6)GalNAc,-0.153
same,glycan array binding signal (z-score),GlcA(b1-3)GlcNAc,-0.153
same,glycan array binding signal (z-score),[22],-0.151
same,glycan array binding signal (z-score),GlcNAc(b1-3)Gal(b1-4)Glc,0.173
same,glycan array binding signal (z-score),[23],-0.167
same,glycan array binding signal (z-score),[24],-0.228
same,glycan array binding signal (z-score),[25],-0.087
same,glycan array binding signal (z-score),[26],-0.163
same,glycan array binding signal (z-score),[27],-0.184
same,glycan array binding signal (z-score),[28],-0.173
same,glycan array binding signal (z-score),[29],-0.169
same,glycan array binding signal (z-score),[30],-0.196
same,glycan array binding signal (z-score),[31],-0.169
same,glycan array binding signal (z-score),Neu5Ac(a2-6)Gal,-0.173
same,glycan array binding signal (z-score),Neu5Ac(a2-6)Gal(b1-4)Glc,-0.252
same,glycan array binding signal (z-score),[32],-0.282
same,glycan array binding signal (z-score),[33],11.8
same,glycan array binding signal (z-score),[34],-0.186
same,glycan array binding signal (z-score),[35],-0.164
same,glycan array binding signal (z-score),Neu5Ac(a2-8)Neu5Ac,-0.243
same,glycan array binding signal (z-score),[36],-0.192
same,glycan array binding signal (z-score),[37],-0.318
same,glycan array binding signal (z-score),[38],-0.153
same,glycan array binding signal (z-score),[39],-0.189
